Measurements reported in PubChem BioAssay.
Values without a mark were called inactive. The rule behind the calls is not given here.

Target: Pantothenate synthetase (Mycobacterium tuberculosis (strain ATCC 25618 / H37Rv)) (UniProt P9WIL5)
Test: Coupled enzyme confirmation of inhibitors against recombinant Mtb PanC (AID 375);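 note: 0% = full reaction with vehicle and 100% = no enzyme background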
Settings: coupled enzyme assay; at 10 µM, active compounds read high

Pantothenate synthetase (Mycobacterium tuberculosis (strain ATCC 25618 / H37Rv)), sequence (P9WIL5 whole entry, looked up): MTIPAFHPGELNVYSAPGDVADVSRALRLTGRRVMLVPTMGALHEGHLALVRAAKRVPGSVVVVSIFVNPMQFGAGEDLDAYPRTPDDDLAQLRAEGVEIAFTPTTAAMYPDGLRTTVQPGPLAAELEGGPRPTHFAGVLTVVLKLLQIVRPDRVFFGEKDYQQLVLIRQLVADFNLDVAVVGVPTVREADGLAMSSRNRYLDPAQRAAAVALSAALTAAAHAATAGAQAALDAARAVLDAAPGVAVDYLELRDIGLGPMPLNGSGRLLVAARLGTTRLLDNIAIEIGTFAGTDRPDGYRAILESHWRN

Cc1nc2ccccn2c1/C(O)=C1\C(=O)C(=O)N(CCCN(C)C)C1c1ccc(F)cc1 (stereo not given)
inhibition: 4%

COc1ccccc1CN1CC(C(=O)N2CCN(c3ccc(F)cc3)CC2)CC1=O (stereo not given)
inhibition: 0%

CC(=O)Nc1cccc(NC(=O)CSc2nn3c(=O)c(C)nnc3s2)c1
inhibition: 2%

CN(C)CCOC(c1ccccc1)c1ccccc1
inhibition: 0%

CCSCCNC(=O)c1cc(-n2cnnc2)ccc1Cl
inhibition: 0%

Cn1nc(C(=O)N2CCOCC2)c2ccccc2c1=O
inhibition: 0%

CCc1nnc(NC(=O)c2cc3c(s2)CCCCC3)s1
inhibition: 0%

Cc1cc(S(=O)(=O)N2CCN(c3ccccc3C)CC2)ccc1F
inhibition: 5%

CCn1c(SCC(=O)Nc2ccc(Cl)cc2)nnc1C1CC1
inhibition: 0%

CC1CCN(c2nc3c(c(=O)[nH]c(=O)n3C)n2CCSc2ncccn2)CC1
inhibition: 0%

O=C1COc2ccc(C(=O)COC(=O)CCc3ccc(S(=O)(=O)N4CCOCC4)cc3)cc2N1
inhibition: 8%

O=C(c1cccn2c(=O)c3cc(Cl)ccc3nc12)N1CCOCC1
inhibition: 3%

CC(=O)Nc1ccc(NC(=O)c2cc(C)nn2-c2ccccc2)cc1
inhibition: 2%

COC(=O)C(F)(F)Sc1c(C)[nH]c2ccccc12
inhibition: 3%

O=C(NCc1ccco1)c1cc2n(n1)C(C(F)(F)F)CC(c1ccc(F)cc1)N2 (stereo not given)
inhibition: 9%

Cc1nc2cc(CO)ccc2n1C
inhibition: 4%

CCOC(=O)C1CN(S(=O)(=O)c2ccc(C)cc2)CCN1S(=O)(=O)c1ccc(C)cc1 (stereo not given)
inhibition: 0%

COc1ccc(OCC(=O)N2CC3(C)CC2CC(C)(C)C3)cc1 (stereo not given)
inhibition: 0%

COC(=O)c1cc2oc(C)cc2n1CC(=O)N(C)c1ccccc1
inhibition: 0%

CC(C)(C)SCCNC(=O)COc1ccccc1
inhibition: 3%

O=C(c1cc(S(=O)(=O)N2CCOCC2)ccc1F)N1CCCc2ccccc21
inhibition: 1%

CCC(c1nnnn1Cc1ccco1)N(CCc1ccccc1)Cc1cc2cccc(C)c2[nH]c1=O (stereo not given)
inhibition: 1%

CCC(=O)N1CCc2cc(Br)cc(S(=O)(=O)N3CCCCCC3)c21
inhibition: 0%

Cc1nc2c3cnn(-c4ccccc4)c3ncn2n1
inhibition: 7%

Cn1nnnc1SCSc1nnnn1C
inhibition: 1%

O=C(c1ccco1)N1CCN(c2nc(C(F)(F)F)nc3c2nnn3Cc2ccccc2)CC1
inhibition: 0%

Cc1nn(Cc2ccccc2Cl)c(C)c1NC(=O)C1C2CCC(O2)C1C(=O)O (stereo not given)
inhibition: 1%

CCN1CCN(Cc2nc3c(c(=O)[nH]c(=O)n3C)n2Cc2ccccc2Cl)CC1
inhibition: 2%

COc1cccc(CC(NC(C)=O)C(=O)NC2CCN(c3c4c(nc5ncnn35)CCC4)CC2)c1 (stereo not given)
inhibition: 5%

NNC(=O)c1ccncc1
inhibition: 0%

CCn1c(C)c(CCC(=O)O)c(=O)n2nc(-c3ccccc3OC)cc12
inhibition: 0%

CCN1CCN(c2c(Cl)cccc2NC(=O)c2ccc3c(c2)OCCO3)CC1
inhibition: 0%

CO[C@H]1C=CO[C@@]2(C)Oc3c(C)c(O)c4c(O)c(c(C=NN5CCN(C)CC5)c(O)c4c3C2=O)NC(=O)C(C)=CC=C[C@H](C)[C@H](O)[C@@H](C)[C@@H](O)[C@@H](C)[C@H](OC(C)=O)[C@@H]1C
inhibition: 3%

COc1ccccc1NC(=O)C1=C(C)Nc2ncnn2C1c1ccc(C)o1 (stereo not given)
inhibition: 10%

CC(=O)NC1(C(F)(F)F)NC(=O)N(CC(C)C)C1=O (stereo not given)
inhibition: 0%

COC(=O)CN1C(=O)C(O)(CC(=O)c2ccc(C)cc2)c2cc(Br)ccc21 (stereo not given)
inhibition: 2%

CCCCCn1c2nc3ccccc3nc2c2c(=O)n(CC(C)C)cnc21
inhibition: 7%

O=[N+]([O-])c1cccc2cn[nH]c12
inhibition: 0%

Cc1ccc2[nH]c(=O)c(-c3noc(-c4ccncc4)n3)cc2c1
inhibition: 2%

COc1ccccc1NC(=O)N(C1CCCC1)C1CCN(C(C)=O)CC1
inhibition: 1%

COc1cc(C(=O)Nc2ccc3c(c2)C(=O)N(CCC(=O)O)C3=O)cc(OC)c1OC
inhibition: 0%

O=C(C1CCN(c2nnc(-n3cccc3)s2)CC1)N1CCOCC1
inhibition: 0%

CCOC(=O)c1c(C)c(C(=O)NCC2CCCO2)c(C)n1C (stereo not given)
inhibition: 7%

C=CCOC(=O)C1=C(C)OC(N)=C(C#N)C1c1ccc2c(c1)OCO2 (stereo not given)
inhibition: 9%

O=C(COC(=O)C1(c2ccccc2F)CCCC1)NC1CCS(=O)(=O)C1 (stereo not given)
inhibition: 3%

COc1cccc(NC(=O)COc2ccccc2C(N)=O)c1
inhibition: 0%

CCOc1ccc(C(=O)N(Cc2ccc(N(C)C)cc2)C2CCS(=O)(=O)C2)cc1 (stereo not given)
inhibition: 0%

O=C1C(Cl)=C(N2CCOCC2)C(=O)N1CCc1ccccc1
inhibition: 4%

Cc1cc(C)nc(N(C#N)CC(=O)N2CCC(C(N)=O)CC2)n1
inhibition: 1%

Cc1nc2c(c(=O)n1CC1CCCO1)c1nc3ccccc3nc1n2CC(C)C (stereo not given)
inhibition: 0%
